KCNQ2 block – inhibitors of rat KCNQ2 potassium channel; O88943; CHO-K1 KCNQ2, FluxOR thallium flux, 20 min; stronger effect = lower value; B-score at 10 µM; 1.1% of 310,000 active;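 active = fluorescence ratio B-score at most minus 3 library SDs, with starting brightness B-score within 2 library SDs, cut at about -5.5 in these data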
Target sequence (O88943 whole entry, looked up): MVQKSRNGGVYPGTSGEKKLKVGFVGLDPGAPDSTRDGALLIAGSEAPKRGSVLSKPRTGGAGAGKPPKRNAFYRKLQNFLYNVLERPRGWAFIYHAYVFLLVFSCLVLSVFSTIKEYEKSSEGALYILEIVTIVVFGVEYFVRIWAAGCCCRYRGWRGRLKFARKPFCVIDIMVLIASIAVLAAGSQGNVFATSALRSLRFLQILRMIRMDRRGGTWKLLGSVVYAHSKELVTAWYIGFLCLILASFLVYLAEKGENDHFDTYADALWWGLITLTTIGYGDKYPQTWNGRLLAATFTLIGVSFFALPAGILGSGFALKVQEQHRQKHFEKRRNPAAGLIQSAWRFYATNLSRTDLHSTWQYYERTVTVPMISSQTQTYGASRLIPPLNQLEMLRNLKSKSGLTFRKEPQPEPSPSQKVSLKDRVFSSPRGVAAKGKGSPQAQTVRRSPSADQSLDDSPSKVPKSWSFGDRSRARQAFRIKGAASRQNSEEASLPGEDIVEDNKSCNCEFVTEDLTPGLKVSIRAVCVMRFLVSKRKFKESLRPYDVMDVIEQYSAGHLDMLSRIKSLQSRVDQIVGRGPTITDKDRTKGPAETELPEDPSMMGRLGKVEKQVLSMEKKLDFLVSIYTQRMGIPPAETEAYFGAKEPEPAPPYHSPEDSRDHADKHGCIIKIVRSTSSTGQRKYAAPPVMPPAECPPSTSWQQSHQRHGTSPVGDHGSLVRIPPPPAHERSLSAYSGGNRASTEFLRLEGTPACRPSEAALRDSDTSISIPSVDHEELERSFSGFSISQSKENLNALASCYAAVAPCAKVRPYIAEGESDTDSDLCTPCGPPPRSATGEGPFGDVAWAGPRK
KCNQ2 pot – potentiators of rat KCNQ2 potassium channel | 0.54% of 310,000 active | B-score at 10 µM | O88943 | CHO-K1 KCNQ2, FluxOR thallium flux fluorescence; stronger effect = higher value | AID 2239;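 active = fluorescence ratio B-score at least 3 SD of library B-scores, with initial fluorescence B-score within 3 of them, cut at about 5.3 in these data; same plate scores as AID 2156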;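 note: B-score of peak minus minimum over baseline fluorescence ratio after K+ and Tl+ stimulus; positive B-score means potentiation of KCNQ2 with more thallium influx and brighter signal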
* hit, by the source's call; i = inactive; / = not tested or not shown. Sampled rows, rich in hits. Any-hit rate of the full collection: about 1.6%.

SMILES	KCNQ2 block	KCNQ2 pot
O=C1C(Cl)=C(NS(=O)(=O)c2ccc([N+](=O)[O-])cc2)C(=O)c2ccccc21	-5.96*	-5.96
CCOc1ccccc1NC(=O)C(=O)CC(=O)c1ccc(OC)cc1	i	2.86
CN(C)CCOc1ccccc1Cc1ccccc1	i	0.7
CCS(=O)(=O)n1nc(-c2ccccc2)nc1NCc1ccco1	i	0.01
NS(=O)(=O)c1ccc(CCNC(=O)CN2CCC(Cc3ccccc3)CC2)cc1	i	0.06
Cc1ccccc1-c1nc(CN2CCC(C(=O)NC3CC3)CC2)c(C)o1	i	/
CCNC(=S)Nc1scc(-c2ccccc2)c1C(=O)OCC	i	12.1*
CC(C)c1nc2sc3c(=O)[nH]c(=S)[nH]c3c2c2c1CCC2	i	4.52
Cc1ccc(C)c(C(=O)CCC(=O)NCc2ccc(Cl)cc2)c1	-5.95*	-5.95
O=C(Nc1cccc(F)c1)N1CC=C(c2ccc(Cl)cc2)CC1	-6.58*	-6.58
Cc1cc(S(=O)(=O)N2CCCC(C)C2)ccc1-n1cnnn1 (stereo not given)	i	/
CCCCNC(=O)c1onc(CSc2cc(C)cc(C)c2)c1C(=O)O	i	1.9
N#C/C(=C/C=C/c1ccccc1)C(=O)Nc1ccccc1	i	/
CCC1CN(C)C2Cc3c([nH]c4ccccc34)C(=O)CC1C2C(=O)OC (stereo not given)	i	/
O=C(/C=C/c1cccc(Br)c1)N1CCN(c2ccccn2)CC1	-7.57*	-7.57
O=C(Nc1ccc(C(O)(C(F)(F)F)C(F)(F)F)cc1)c1ccc(Cl)c([N+](=O)[O-])c1	-7*	-7
COc1ccc(S(=O)(=O)N2CCCC2C(=O)NCc2ccccc2Cl)cc1 (stereo not given)	i	/
O=C(Cc1cccs1)N1CCN(c2ccc([N+](=O)[O-])cc2)CC1	-5.55*	-5.55
CCn1c(SCc2cccc(C)c2)nnc1-c1ccc(C)cc1	-5.98*	-5.98
CN(C)c1ccc(C(C(=O)NCc2ccccc2)N(Cc2ccco2)C(=O)c2snc(C(N)=O)c2N)cc1 (stereo not given)	i	1.79
CCOc1ccc(NC(c2ccccc2)P(=O)(OC)OC)cc1 (stereo not given)	i	/
CCCCN(C)Cc1c(O)ccc2c(=O)c(-c3ccccc3OC)coc12	i	/
COCC1CCN(C(=O)c2cc(COc3ccccc3SC)on2)C1 (stereo not given)	i	2.98
CSc1nnc([C@@H]2CCCN2C(=O)OC(C)(C)C)o1	i	/
Oc1c(Cl)cc(Cl)cc1CNc1nc2ccccc2[nH]1	-6.17*	-6.17
SMILES	KCNQ2 block	KCNQ2 pot
CCOC(=O)c1sc(=S)n(C)c1NC(=O)c1ccccc1	i	/
O=C(c1nc2ccc(Cl)cn2c1CNCC[C@@H]1C[C@@H]2C=C[C@H]1C2)N1CCCCCCC1	-5.85*	-5.85
CCN(CC)S(=O)(=O)c1ccc(Cl)c(OC)c1	i	1.63
Cc1cccc(N2CCN(S(=O)(=O)c3c(C)[nH]c(C)c3C(=O)N3CCCCC3)CC2)c1C	-5.87*	-5.87
CSc1ncccc1C(=O)OCC(=O)N(C)c1c(N)n(Cc2ccccc2)c(=O)[nH]c1=O	i	1
CC(C)(C)c1nn(-c2ccccc2)c2nc(Cl)c(C=O)cc12	i	/
Cc1cc(C)c(S(=O)(=O)Nc2nnc(C3CCCCC3)s2)c(C)c1	i	1.09
CCOc1ccccc1NC(=O)CSc1nc(=O)n(CCCN2CCOCC2)c2c1CCCC2	i	/
O=C(OCC(=O)N1CCC(Cc2ccccc2)CC1)c1ccccc1	i	0.04
COc1cccc(-c2nc(N3CCCCC3C)c3ccccc3n2)c1O (stereo not given)	-6.81*	-6.81
O=C(CCc1ccccc1)Nc1ccc(NC(=O)c2ccco2)cc1	i	0.76
Cc1ccc(C)c(NS(=O)(=O)c2cc(C(=O)Nc3ccccc3-c3ccccc3)ccc2C)c1	-6.21*	-6.21
COc1ccc(-n2c(COc3ccc4ccccc4c3)nnc2SCC(=O)NCc2ccco2)cc1	i	1.05
O=[N+]([O-])c1cccc(-n2cccc2/C=N/Nc2nc(N3CCCCC3)nc(N3CCCCC3)n2)c1	i	/
O=C(CN(C(=O)CCC(=O)Nc1nccs1)c1ccc(F)cc1)NCc1ccc(F)cc1	i	0.48
CC(NC(=O)c1cc([N+](=O)[O-])cc([N+](=O)[O-])c1)C1CC2CCC1C2 (stereo not given)	i	0.13
Cc1cc(C)c2[nH]c(=O)c(C(c3nnnn3CC3CCCO3)N3CCCC(C)C3)cc2c1 (stereo not given)	-5.61*	-5.61
COc1cc2c(cc1OC)C(c1ccc(-c3ccccc3Cl)o1)=NCC2	-8.35*	-8.35
O=C(Nc1ccc(F)cc1)Nc1nnc(Cc2ccccc2F)s1	i	0.84
CCOc1ccc(NC(=O)[C@H](Cc2ccccc2)NC(=O)C2CCNCC2)cc1	i	0.36
CC(=O)CSc1ccc(C(=O)O)cn1	i	0.89
O=C(Cn1c(=O)oc2ccccc21)Nc1ccc(Cl)cc1Cl	i	/
Cc1cccc2c(C(=O)Nc3ccc(Br)cc3)cc(-c3ccccn3)nc12	i	0.05
CCn1c2ccccc2c2cc(NC(=O)C(C)Oc3ccc(OC)cc3)ccc21 (stereo not given)	-6.17*	-6.17
O=C(COC(=O)C1CCC1)NCc1ccc(Cl)cc1Cl	i	/
SMILES	KCNQ2 block	KCNQ2 pot
CC(=O)c1ccc(NC(=O)CSc2ccc(-c3ccc(-n4cccn4)cc3)nn2)cc1	i	0.41
Clc1ccccc1Cc1noc(CN2CCN(c3cnccn3)CC2)n1	i	/
CN(C(=O)c1cc(S(=O)(=O)N2CCc3ccccc32)cn1C)C1CCCCC1	i	0.03
CCCc1ccc(S(=O)(=O)N2CCN(Cc3ccco3)CC2)cc1	-5.87*	-5.87
Cn1c(C(=O)N2CCCCCC2)cc2c(=O)n(C)c3ccccc3c21	i	0.64
Cc1c(CCOC(=O)C23CC4(C)CC(C)(CC(C)(C4)C2)C3)sc[n+]1CC(=O)c1ccccc1	i	/
FC(F)(F)c1nnc(-c2ccccc2)nc1Oc1ccc(Cl)cc1Cl	-7.72*	-7.72
CC(C)(C)NC(=O)C(=O)NN=C1CCCCCCCCCCC1	i	1
O=C(Oc1c(-c2ccccc2Cl)oc2ccccc2c1=O)c1ccc(Cl)cc1	-6.94*	-6.94
COc1ccc(CNn2c(-c3cccc(C)c3)nc3ccccc3c2=O)cc1OC	i	/
C=CCN(C(=O)c1csnn1)C(C(=O)NC1CCCC1)c1c(F)cccc1Cl (stereo not given)	i	0.11
CCOc1ccccc1NC(=O)CCn1ccnc1	i	0.03
Cc1ccc(S(=O)(=O)c2c(C)nn(C(C)(C)C)c2OC(=O)CC(C)C)cc1	-7.6*	-7.6
Cn1c(=O)c(/C=C/c2ccccc2)nc2ccccc21	i	/
Cc1ccc(OCCOCCN2CCN(C)CC2)c(C(C)(C)C)c1	i	0.05
COc1ccc(Nc2cc(C(=O)N3CCc4ccccc4C3)c3ccccc3n2)c(OC)c1	-7.96*	-7.96
O=C(c1cccc(Cl)c1)N1CCN(Cc2ccc3c(c2)OCO3)CC1	i	/
CCC(=O)Nc1ccc(NC(=O)c2cc3ccccc3o2)c(OC)c1	i	0.35
CSc1ncccc1C(=O)Nc1nc2ccc(Oc3ccccc3)cc2s1	i	/
Cc1ccc(-c2cc(C(=O)N3CCCC3)c3ccccc3n2)s1	-5.86*	-5.86
O=C(NCCCn1ccnc1)c1ccc(COc2ccccc2)o1	i	/
CC(C)CC(COCc1ccc(F)cc1)N1CCN(C(=O)c2cccc(C(F)(F)F)c2)CCC1=O (stereo not given)	-6.06*	-6.06

From PubChem BioAssay
